# Source: PubChem BioAssay (Tox21)
# Inconclusive results are not listed. A call without a number means that no potency is given here. Calls of active or inactive are those of the source. Unless noted, calls follow the shape of the full dose curve.
# Key:
# [1] = molecular target: Estrogen receptor beta (Homo sapiens) (UniProt Q92731); assay: qHTS assay to identify small molecule agonists of the estrogen receptor beta (ER-beta) signaling pathway (AID 1259377; active = well fitted activation curve with a large enough effect in the signal ratio in the repeat runs, not every such curve was filed as active; the % refers to the signal ratio)
# Sequence of Estrogen receptor beta (Homo sapiens) (Q92731 whole entry, looked up): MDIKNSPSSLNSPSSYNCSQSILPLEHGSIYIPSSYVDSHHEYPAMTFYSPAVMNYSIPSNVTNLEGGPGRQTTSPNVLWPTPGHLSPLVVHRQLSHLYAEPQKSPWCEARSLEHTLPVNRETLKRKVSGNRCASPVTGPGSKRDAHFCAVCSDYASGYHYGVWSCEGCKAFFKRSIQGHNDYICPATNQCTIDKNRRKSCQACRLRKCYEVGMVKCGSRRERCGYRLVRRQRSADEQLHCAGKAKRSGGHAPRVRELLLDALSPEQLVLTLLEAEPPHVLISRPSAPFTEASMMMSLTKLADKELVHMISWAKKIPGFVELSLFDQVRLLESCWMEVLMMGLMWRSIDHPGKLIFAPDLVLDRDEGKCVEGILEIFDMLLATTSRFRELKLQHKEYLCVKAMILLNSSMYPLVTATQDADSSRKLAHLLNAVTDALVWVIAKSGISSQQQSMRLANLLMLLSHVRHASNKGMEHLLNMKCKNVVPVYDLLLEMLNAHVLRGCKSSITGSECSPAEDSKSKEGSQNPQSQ
# In short: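 Screening used GripTite ER-beta-UAS-bla cells held in 2% charcoal-stripped FBS medium. After overnight (16 hr) compound incubation at 37C, beta-lactamase activity was detected with a FRET substrate by fluorescence.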
# [2] = molecular target: Estrogen receptor beta (Homo sapiens) (UniProt Q92731); assay: qHTS assay to identify small molecule antagonists of the estrogen receptor beta (ER-beta) signaling pathway (AID 1259378; active = well fitted inhibition curve with a large enough effect in the signal ratio in the repeat runs, not every such curve was filed as active; the % refers to the signal ratio; also: potency is read from the fitted curve at half-maximal effect)
# In short: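 Antagonist mode: compounds added to beta-lactamase reporter HEK293T ER-beta-UAS cells stimulated with E2 (1nM final), 16 hr at 37C. LiveBLAzer B/G FRET substrate, 2 hours room temperature, fluorescence read-out.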
# [3] = qHTS assay to identify small molecule agonists of the androgen receptor (AR) signaling pathway in the presence of an antagonist - cell viability counter screen (AID 1259379; active = well fitted curve in the direction sought with a large enough effect in the repeat runs; an effect the other way counts as inactive or inconclusive; also: nearly all actives have a fitted effect of over 25% in size; also: potency is read from the fitted curve at half-maximal effect)
# In short: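 MDA-kb2 viability measured by CellTiter-Fluor fluorescence in the same wells as the luciferase signal; nilutamide 3.0uM final; 15-point compound titration; 16 hr at 37C.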
# [4] = qHTS assay to identify small molecule agonists of the estrogen receptor beta (ER-beta) signaling pathway - cell viability counter screen (AID 1259380; active = well fitted curve in the direction sought with a large enough effect in the repeat runs; an effect the other way counts as inactive or inconclusive; also: nearly all actives have a fitted effect of over 30% in size; also: potency is read from the fitted curve at half-maximal effect)
# In short: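 Measured: luminescence from CellTiter-Glo after 30 min at room temperature, added to wells already read for the LiveBLAzer FRET reporter (2 hr substrate); ER-beta-UAS-bla HEK293T cells had 16 hr compound treatment at 37C, 5% CO2.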
# [5] = qHTS assay to identify small molecule antagonists of the estrogen receptor beta (ER-beta) signaling pathway - cell viability counter screen (AID 1259382; active = well fitted curve in the direction sought with a large enough effect in the repeat runs; an effect the other way counts as inactive or inconclusive; also: nearly all actives have a fitted effect of over 55% in size; also: potency is read from the fitted curve at half-maximal effect)
# In short: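 Readout: luminescence, CellTiter-Glo, same wells as bla assay. System: ER-beta-UAS-bla GripTite HEK293T, 2% charcoal-stripped FBS. Exposure: compounds plus 1nM 17-beta-estradiol, 16 hr, 37C.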
# [6] = qHTS assay to identify small molecule agonists or antagonists of the thyroid stimulating hormone receptor (TSHR) signaling pathway - wild type cell line counter screen (AID 1259384)
# In short: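 Counter screen in untransfected Hek293: compounds (15-point titration, triplicate) plus phosphodiesterase inhibitor Ro20-1724 added after 18 h plating; 30 min RT. Intracellular cAMP via competitive d2/cryptate immunoassay, 1 h incubation.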
# [7] = molecular target: Thyrotropin receptor (Homo sapiens) (UniProt P16473); assay: qHTS assay to identify small molecule antagonists of the thyroid stimulating hormone receptor (TSHR) signaling pathway (AID 1259385); also: nearly all actives have a fitted effect of over 20% in size; also: potency is read from the fitted curve at half-maximal effect
# Sequence of Thyrotropin receptor (Homo sapiens) (P16473 whole entry, looked up): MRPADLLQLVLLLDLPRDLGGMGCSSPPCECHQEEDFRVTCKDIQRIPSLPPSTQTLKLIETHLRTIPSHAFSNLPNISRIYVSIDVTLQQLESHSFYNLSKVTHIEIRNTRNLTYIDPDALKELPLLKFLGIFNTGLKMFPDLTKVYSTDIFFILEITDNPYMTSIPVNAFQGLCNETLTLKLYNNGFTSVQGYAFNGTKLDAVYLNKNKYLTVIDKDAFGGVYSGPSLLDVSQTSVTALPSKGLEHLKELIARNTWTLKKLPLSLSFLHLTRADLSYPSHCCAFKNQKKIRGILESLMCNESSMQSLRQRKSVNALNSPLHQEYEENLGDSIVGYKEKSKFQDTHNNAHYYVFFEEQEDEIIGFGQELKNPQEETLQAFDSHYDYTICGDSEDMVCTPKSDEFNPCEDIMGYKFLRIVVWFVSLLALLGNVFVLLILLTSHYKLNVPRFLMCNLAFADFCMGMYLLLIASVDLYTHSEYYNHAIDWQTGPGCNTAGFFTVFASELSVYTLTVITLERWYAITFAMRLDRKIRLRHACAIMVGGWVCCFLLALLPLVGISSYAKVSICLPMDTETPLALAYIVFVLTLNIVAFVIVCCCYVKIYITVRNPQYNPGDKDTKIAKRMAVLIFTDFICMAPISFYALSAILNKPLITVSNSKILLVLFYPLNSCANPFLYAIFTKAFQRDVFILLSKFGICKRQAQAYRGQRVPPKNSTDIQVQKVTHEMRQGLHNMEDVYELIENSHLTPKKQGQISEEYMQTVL
# In short: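 Antagonist mode: compound-treated TSHR-expressing HEK293 cells were stimulated with 1.5 ng/mL TSH (final) in presence of Ro20-1724 for 30 min at RT. HTRF cAMP detection after 1 h; each compound tested at 15 concentrations, triplicate.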
# [8] = qHTS assay to identify small molecule agonists of the estrogen receptor alpha (ER-alpha) signaling pathway in the presence of an antagonist - cell viability counter screen (AID 1259386; active = well fitted curve in the direction sought with a large enough effect in the repeat runs; an effect the other way counts as inactive or inconclusive;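 also: cells exposed to compounds for 22 h at 37 °C before the viability read; nearly all actives have a fitted effect of over 30% in size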; also: potency is read from the fitted curve at half-maximal effect)
# In short: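 The test measures whether compounds kill ER-alpha reporter cells (VM7Luc4E2) under antagonist co-treatment (ICI-182,780, 10.0nM). Fluorescence from CellTiter-Fluor is read after a 22hr exposure.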
# [9] = molecular target: Progesterone receptor (Homo sapiens) (UniProt P06401); assay: qHTS assay to identify small molecule agonists of the progesterone receptor (PR) signaling pathway (AID 1346784); also: nearly all actives have a fitted effect of over 30% in size; also: potency is read from the fitted curve at half-maximal effect
# Sequence of Progesterone receptor (Homo sapiens) (P06401 whole entry, looked up): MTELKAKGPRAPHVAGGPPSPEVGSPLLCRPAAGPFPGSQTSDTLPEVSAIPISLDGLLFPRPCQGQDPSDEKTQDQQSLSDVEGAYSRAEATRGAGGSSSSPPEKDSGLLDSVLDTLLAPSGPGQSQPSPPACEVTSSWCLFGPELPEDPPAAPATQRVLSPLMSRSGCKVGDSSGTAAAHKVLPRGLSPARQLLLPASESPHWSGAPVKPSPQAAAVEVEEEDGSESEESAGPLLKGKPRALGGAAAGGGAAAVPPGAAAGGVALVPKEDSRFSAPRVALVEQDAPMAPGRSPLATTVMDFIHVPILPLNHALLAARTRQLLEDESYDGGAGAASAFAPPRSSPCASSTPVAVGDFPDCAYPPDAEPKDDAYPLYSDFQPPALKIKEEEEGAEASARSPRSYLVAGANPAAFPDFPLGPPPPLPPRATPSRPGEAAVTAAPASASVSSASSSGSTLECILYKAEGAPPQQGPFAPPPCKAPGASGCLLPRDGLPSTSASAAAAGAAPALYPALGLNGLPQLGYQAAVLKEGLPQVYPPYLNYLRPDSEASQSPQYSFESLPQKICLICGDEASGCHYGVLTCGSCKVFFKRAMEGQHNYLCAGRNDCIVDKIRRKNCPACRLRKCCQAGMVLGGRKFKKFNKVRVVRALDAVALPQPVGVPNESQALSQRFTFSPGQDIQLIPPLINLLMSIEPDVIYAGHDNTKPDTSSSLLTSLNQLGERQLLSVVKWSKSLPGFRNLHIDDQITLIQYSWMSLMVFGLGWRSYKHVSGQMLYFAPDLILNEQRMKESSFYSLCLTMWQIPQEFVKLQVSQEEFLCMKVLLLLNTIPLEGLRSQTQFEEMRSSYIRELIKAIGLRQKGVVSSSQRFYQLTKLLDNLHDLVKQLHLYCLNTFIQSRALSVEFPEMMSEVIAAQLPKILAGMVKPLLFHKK
# In short: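 Seed PR-UAS-bla HEK 293T cells (2% charcoal-stripped FBS), incubate 6 hr at 37C; add compounds in DMSO, 16 hr at 37C; add LiveBLAzer B/G substrate, 2 hr RT; read fluorescence intensity.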
# [10] = molecular target: Progesterone receptor (Homo sapiens) (UniProt P06401); assay: qHTS assay to identify small molecule antagonists of the progesterone receptor (PR) signaling pathway (AID 1346795; active = well fitted inhibition curve with a large enough effect in the signal ratio in the repeat runs, not every such curve was filed as active; the % refers to the signal ratio; also: potency is read from the fitted curve at half-maximal effect)
# In short: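 Screening used a GripTite HEK293T line with PR-responsive UAS-beta-lactamase. Cells were challenged with compound in the presence of 1 nM R5020 final for 16 hr at 37C; B/G FRET substrate, 2 hr room temperature, fluorescence.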
# [11] = qHTS assay to identify small molecule antagonists of the progesterone receptor (PR) signaling pathway - cell viability counter screen (AID 1346798; active = well fitted curve in the direction sought with a large enough effect in the repeat runs; an effect the other way counts as inactive or inconclusive; also: nearly all actives have a fitted effect of over 50% in size; also: potency is read from the fitted curve at half-maximal effect)
# In short: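 Measures cytotoxicity in parallel with the PR antagonist reporter read: HEK293T PR-UAS-bla cells get compound and R5020 for 16 hr, and remaining viable cells are quantified by CellTiter-Glo luminescence.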
# [12] = qHTS assay to identify small molecule agonists of the TGF-beta/Smad signaling pathway - cell viability counter screen (AID 1346829; active = well fitted curve in the direction sought with a large enough effect in the repeat runs; an effect the other way counts as inactive or inconclusive; also: nearly all actives have a fitted effect of over 45% in size; also: potency is read from the fitted curve at half-maximal effect)
# In short: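 Here the cytotoxicity of library compounds is measured in SBE-bla HEK 293T cells treated for 5 hr, using CellTiter-Glo added to wells already read for the beta-lactamase reporter.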
# [13] = molecular target: Thyrotropin-releasing hormone receptor (Homo sapiens) (UniProt P34981); assay: qHTS assay to identify small molecule agonists of the thyrotropin-releasing hormone receptor (TRHR) signaling pathway (AID 1346891); also: potency is read from the fitted curve at half-maximal effect;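 as to activation: HEK293 cells expressing TRHR with calcium dye readout; series mostly up to about 58 µM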
# Sequence of Thyrotropin-releasing hormone receptor (Homo sapiens) (P34981 whole entry, looked up): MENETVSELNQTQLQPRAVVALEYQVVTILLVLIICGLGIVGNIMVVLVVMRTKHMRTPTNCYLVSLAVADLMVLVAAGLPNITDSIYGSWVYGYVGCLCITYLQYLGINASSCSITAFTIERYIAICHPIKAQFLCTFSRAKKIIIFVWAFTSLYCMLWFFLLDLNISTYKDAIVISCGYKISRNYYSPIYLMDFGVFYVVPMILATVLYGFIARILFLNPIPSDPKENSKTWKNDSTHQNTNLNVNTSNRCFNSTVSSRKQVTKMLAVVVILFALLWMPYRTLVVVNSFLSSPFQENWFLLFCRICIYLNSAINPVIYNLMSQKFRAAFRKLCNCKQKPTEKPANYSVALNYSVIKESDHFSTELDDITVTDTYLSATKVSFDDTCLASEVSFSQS
# In short: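 Overnight-plated (18 h, 37 °C, 5% CO2) TRHR-Hek293 cells; 2 h calcium dye at 37 °C; compound in DMSO; 3-min kinetic fluorescence read.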
# [14] = qHTS assay to identify small molecule agonists of the TGF-beta/Smad signaling pathway (AID 1346859; active = well fitted activation curve with a large enough effect in the signal ratio in the repeat runs, not every such curve was filed as active; the % refers to the signal ratio; also: series mostly up to about 77 µM)
# In short: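 Beta-lactamase reporter activity downstream of Smad binding elements was measured in stably transfected HEK 293T cells; compounds were incubated for 5 hr, substrate for 2 hr at room temperature.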
# [15] = qHTS assay to identify small molecule agonists of the progesterone receptor (PR) signaling pathway - cell viability counter screen (AID 1346799); also: nearly all actives have a fitted effect of over 45% in size; also: potency is read from the fitted curve at half-maximal effect
# In short: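 Using the same plates as the PR reporter screen, HEK293T PR-UAS-bla cells received compounds for 16 hr at 37C and were then lysed with CellTiter-Glo; luminescence was read 30 min later at room temperature.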
# [16] = qHTS assay to identify small molecule antagonists of the TGF-beta/Smad signaling pathway - cell viability counter screen (AID 1346824; active = well fitted curve in the direction sought with a large enough effect in the repeat runs; an effect the other way counts as inactive or inconclusive; also: nearly all actives have a fitted effect of over 50% in size; also: potency is read from the fitted curve at half-maximal effect)
# In short: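 Cytotoxicity counter-screen run in the same wells as the beta-lactamase Smad reporter read: CellTiter-Glo luminescence after 30 min at room temperature. HEK 293T SBE-bla cells had 5 hr compound exposure at 37 C with TGF-beta1 (0.25 ng/mL stock).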
# [17] = molecular target: Thyrotropin-releasing hormone receptor (Homo sapiens) (UniProt P34981); assay: qHTS assay to identify small molecule antagonists of the thyrotropin-releasing hormone receptor (TRHR) signaling pathway (AID 1346877; active = well fitted inhibition curve with a large enough effect in the repeat runs, not every such curve was filed as active; also: series mostly up to about 51 µM)
# In short: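 Overnight-plated (18 h, 37 °C) HEK293 cells expressing TRHR were dye-loaded 2 h, treated with compound, then stimulated with TRH at 1 nM final. Fluorescence intensity was captured every second for 3 min.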
# [18] = molecular target: Estrogen receptor (Homo sapiens) (UniProt P03372); assay: qHTS assay to identify small molecule agonists of the estrogen receptor alpha (ER-alpha) signaling pathway in the presence of an antagonist (AID 1259383); also: nearly all actives have a fitted effect of over 15% in size; also: potency is read from the fitted curve at half-maximal effect; as to activation: top concentration of the series differs between compounds
# Sequence of Estrogen receptor (Homo sapiens) (P03372 whole entry, looked up): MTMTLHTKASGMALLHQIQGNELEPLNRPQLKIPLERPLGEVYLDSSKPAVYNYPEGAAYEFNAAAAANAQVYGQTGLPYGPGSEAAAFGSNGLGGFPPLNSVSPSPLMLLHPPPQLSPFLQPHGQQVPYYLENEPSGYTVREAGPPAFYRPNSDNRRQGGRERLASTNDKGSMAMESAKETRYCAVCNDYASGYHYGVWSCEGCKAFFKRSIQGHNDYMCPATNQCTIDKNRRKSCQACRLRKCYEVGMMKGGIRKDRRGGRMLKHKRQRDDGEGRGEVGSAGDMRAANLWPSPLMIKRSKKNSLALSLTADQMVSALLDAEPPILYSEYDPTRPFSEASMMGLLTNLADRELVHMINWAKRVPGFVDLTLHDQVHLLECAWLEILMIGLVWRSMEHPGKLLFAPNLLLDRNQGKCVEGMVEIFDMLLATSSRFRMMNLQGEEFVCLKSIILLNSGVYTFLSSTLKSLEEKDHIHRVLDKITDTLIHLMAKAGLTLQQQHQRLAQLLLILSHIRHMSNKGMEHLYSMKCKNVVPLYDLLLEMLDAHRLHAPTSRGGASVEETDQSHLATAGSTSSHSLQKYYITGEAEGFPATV
# In short: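 Quantitative HTS confirmation: compounds titrated at 15 concentrations onto estrogen-deprived VM7Luc4E2 cells carrying a four-ERE luciferase construct, with ICI-182,780 present at 10.0nM final. Signal is luminescence after 22hr exposure.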
# [19] = qHTS assay to identify small molecule antagonists of the sonic hedgehog signaling (Shh) pathway (AID 1259369); also: nearly all actives have a fitted effect of over 45% in size; also: potency is read from the fitted curve at half-maximal effect
# In short: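 NIH/3T3 stable Gli1-Luc clone, 2,000 cells/well, 4hr settle; cpd + conditioned medium 24hr; Luc reagent 30min RT; luminescence.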
# [20] = molecular target: Androgen receptor (Homo sapiens) (UniProt P10275); assay: qHTS assay to identify small molecule agonists of the androgen receptor (AR) signaling pathway in the presence of an antagonist (AID 1259381); also: nearly all actives have a fitted effect of over 15% in size; also: potency is read from the fitted curve at half-maximal effect
# Sequence of Androgen receptor (Homo sapiens) (P10275 whole entry, looked up): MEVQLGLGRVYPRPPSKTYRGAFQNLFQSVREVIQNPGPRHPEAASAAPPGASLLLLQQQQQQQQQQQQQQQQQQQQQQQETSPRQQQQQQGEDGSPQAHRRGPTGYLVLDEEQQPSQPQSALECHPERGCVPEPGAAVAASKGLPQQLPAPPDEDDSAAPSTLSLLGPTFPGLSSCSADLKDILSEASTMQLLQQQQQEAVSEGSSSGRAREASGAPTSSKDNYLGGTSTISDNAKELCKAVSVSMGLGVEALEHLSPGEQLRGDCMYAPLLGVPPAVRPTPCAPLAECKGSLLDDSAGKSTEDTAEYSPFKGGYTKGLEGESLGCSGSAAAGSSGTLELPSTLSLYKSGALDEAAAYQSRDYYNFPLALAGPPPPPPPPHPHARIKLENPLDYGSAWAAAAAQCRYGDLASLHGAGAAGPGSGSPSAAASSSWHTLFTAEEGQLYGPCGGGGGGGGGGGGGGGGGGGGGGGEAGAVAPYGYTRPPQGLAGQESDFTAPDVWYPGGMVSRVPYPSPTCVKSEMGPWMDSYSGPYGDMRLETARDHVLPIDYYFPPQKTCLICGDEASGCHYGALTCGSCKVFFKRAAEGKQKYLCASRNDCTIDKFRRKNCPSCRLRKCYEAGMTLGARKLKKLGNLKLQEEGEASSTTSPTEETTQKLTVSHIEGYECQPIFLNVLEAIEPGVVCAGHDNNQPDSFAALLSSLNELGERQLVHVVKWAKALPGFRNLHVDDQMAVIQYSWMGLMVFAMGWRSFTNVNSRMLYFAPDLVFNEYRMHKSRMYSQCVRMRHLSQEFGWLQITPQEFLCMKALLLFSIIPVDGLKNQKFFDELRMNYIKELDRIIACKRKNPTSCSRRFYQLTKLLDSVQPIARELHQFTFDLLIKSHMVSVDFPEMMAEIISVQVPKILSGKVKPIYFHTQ
# In short: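 Luminescent ONE-Glo read, 30min at room temperature, follows 16hr compound exposure (15 concentrations) of MDA-kb2 cells at 37C, 0% CO2, with nilutamide added at 3.0uM final.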
SMILES,Potency [1],Potency [2],Potency [3],Potency [4],Potency [5],outcome [6],Potency [7],Potency [8],Potency [9],Potency [10],Potency [11],Potency [12],Potency [13],Potency [14],Potency [15],Potency [16],Potency [17],Potency [18],Potency [19],Potency [20]
CCOC(=O)O[C@]1(C(=O)OCCl)CC[C@H]2[C@@H]3CCC4=CC(=O)C=C[C@]4(C)[C@H]3[C@@H](O)C[C@@]21C,inactive,inactive,inactive,26.6 µM (active),inactive,inactive,inactive,inactive,0.188 µM (active),inactive,inactive,inactive,inactive,,,,,,,
C/C(=C(/OCCOc1ccc(Cl)cc1)c1ccc(Cl)cc1Cl)n1ccnc1,inactive,13.3 µM (active),inactive,15 µM (active),,inactive,inactive,inactive,,8.41 µM (active),13.3 µM (active),inactive,,inactive,,,,,,
CCc1cc(SCc2sc(-c3ccc(C(F)(F)F)cc3)nc2CN2CCN(c3ccc(OC)cc3)CC2)ccc1OCC(=O)O,inactive,,43.3 µM (active),4.33 µM (active),4.33 µM (active),inactive,,,,24.3 µM (active),4.86 µM (active),,,,6.11 µM (active),inactive,inactive,,,
OCCCCCCCCCCCCBr,inactive,,inactive,inactive,inactive,inactive,inactive,inactive,,,inactive,inactive,,inactive,inactive,inactive,,,,
CCCCCCCCn1sc(Cl)c(Cl)c1=O,inactive,,27.3 µM (active),12.2 µM (active),,inactive,61.1 µM (active),inactive,inactive,,inactive,34.7 µM (active),inactive,,inactive,21.9 µM (active),,inactive,,
Nc1ccc2c3c(cccc13)-c1ccccc1-2,,,,,49.1 µM (active),inactive,inactive,,,,,inactive,31.2 µM (active),,inactive,,inactive,,inactive,49.1 µM (active)
O=C1CCCc2c1cc1ccc3cccc4ccc2c1c34,,,,,inactive,inactive,inactive,inactive,,3.48 µM (active),inactive,inactive,inactive,,,inactive,inactive,inactive,inactive,inactive
NNc1nc(-c2ccc([N+](=O)[O-])cc2)cs1,inactive,inactive,48.6 µM (active),,inactive,,,24.3 µM (active),,,inactive,,inactive,inactive,,inactive,inactive,inactive,,inactive
OCc1c[nH]c2ccccc12,,,,,inactive,inactive,inactive,inactive,,25.8 µM (active),,,inactive,,,inactive,inactive,inactive,30.6 µM (active),inactive
O=c1c(-c2ccccc2)c1-c1ccccc1,,,,,inactive,inactive,inactive,inactive,inactive,,,inactive,inactive,inactive,,inactive,inactive,inactive,5.96 µM (active),
O=C(Nc1ccc(Oc2ccc(Cl)cc2)c(Cl)c1)c1cc(I)cc(I)c1O,,,,,,inactive,inactive,,,23.7 µM (active),,inactive,inactive,inactive,,inactive,inactive,,29.8 µM (active),
CC[C@@]1(O)C(=O)OCc2c1cc1n(c2=O)Cc2c-1nc1ccccc1c2/C=N/OC(C)(C)C,,,,,inactive,inactive,11.9 µM (active),,,,inactive,inactive,inactive,,inactive,inactive,,inactive,0.0668 µM (active),inactive
Cc1cc(C2CCCCC2)n(O)c(=O)c1,,,,,inactive,inactive,inactive,,,3.35 µM (active),inactive,inactive,,inactive,inactive,inactive,,inactive,1.19 µM (active),
Nc1ccccc1O,,,,,inactive,inactive,inactive,67.7 µM (active),inactive,,,inactive,inactive,inactive,,inactive,,inactive,6.77 µM (active),
CCC(CN)=C(c1ccccc1)c1ccccc1,inactive,23.7 µM (active),,21.1 µM (active),,inactive,,inactive,inactive,,inactive,inactive,inactive,inactive,inactive,inactive,inactive,inactive,,inactive
CCCCCCCCCCCCc1ccc(O)cc1,,,,,48.6 µM (active),inactive,inactive,68.6 µM (active),,,54.5 µM (active),49 µM (active),,,30.6 µM (active),,,10.9 µM (active),inactive,
Cc1cccc(S(=O)(=O)O)c1C,inactive,,inactive,inactive,inactive,inactive,inactive,inactive,inactive,inactive,inactive,inactive,inactive,inactive,inactive,inactive,inactive,inactive,,
